Screening results from PubChem.
bovine MsrA act: bovine methionine sulfoxide reductase A activation; purified bovine MsrA, absorbance read-out; activation, % at 10.6 µM; actives 0.3% (n = 360,000); AID 602163; in the data active = activation above about 7.5%
PLC-beta3 inh: inhibitors of human phospholipase C beta3; Q01970; Purified PLC-beta3, fluorogenic substrate, fluorescence; actives 0.18% (n = 370,000); inhibition, % at 12.2 µM; in the data active = inhibition above about 11%
MsrA inhibitor: bovine MsrA inhibition | purified bovine MsrA, absorbance read-out | inhibition, % at 15.5 µM | actives 0.75% (n = 360,000)
PLC-gamma1 inh: PLC-gamma1 (human) inhibition, primary screen | inhibition, % at 12.2 µM | P19174 | purified PLC-gamma1, fluorogenic substrate, fluorescence | actives 0.84% (n = 370,000); in the data active = inhibition above about 9.5%
MsrA inh confirm: confirmation of bovine MsrA inhibitors; inhibition, % at 15.5 µM; actives 41% (n = 2,300); shares compounds with MsrA inhibitor; purified bovine MsrA, absorbance read-out;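 also: coupled to thioredoxin reductase with NADPH and selenocystamine and DMSO as substrate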
A number is an active result. Most compounds without a hit are left out; they make up all but 1.9% or so of the library. Rule as the data show it, unless noted: active = inhibition above about 4.5%; inactive = the rest.

Results for CC(Nc1nc2ccccc2n2cnnc12)c1ccccc1 (stereo unspecified) ?
bovine MsrA act: inactive; PLC-beta3 inh: inactive; MsrA inhibitor: 12; PLC-gamma1 inh: inactive; MsrA inh confirm: 7.2

How did CC(C)(C)C(=O)c1c(N)[nH]c(C(=O)c2ccccc2)c1-c1ccccc1 do in these assays?
PLC-beta3 inh: inactive; MsrA inhibitor: inactive; PLC-gamma1 inh: inactive

How did O=C(OCC(=O)N1CCOCC1)c1cncc(Br)c1 do in these assays?
bovine MsrA act: inactive; PLC-beta3 inh: inactive; MsrA inhibitor: inactive; PLC-gamma1 inh: inactive

What do the screens show for `CC(C)CCN(C)[C@H]1C[C@H]2c3[nH]c4ccccc4c3CCN2C[C@H]1[C@H](C)O`?
PLC-beta3 inh: inactive; MsrA inhibitor: inactive; PLC-gamma1 inh: inactive

How did CCCC1CCC(c2ccc(OCC)cc2)=CC1=O (stereo unspecified) do in these assays?
bovine MsrA act: inactive; PLC-beta3 inh: inactive; MsrA inhibitor: inactive; PLC-gamma1 inh: inactive

What do the screens show for `O=C1NC(=O)/C(=C/c2ccco2)N1`?
bovine MsrA act: inactive; PLC-beta3 inh: inactive; MsrA inhibitor: 7.9; PLC-gamma1 inh: inactive; MsrA inh confirm: 6.2

How did C[C@@H]1Cn2cnc(C(=O)N3CCN(C(=O)OC(C)(C)C)CC3)c2C(=O)N1 do in these assays?
PLC-beta3 inh: inactive; MsrA inhibitor: inactive; PLC-gamma1 inh: inactive

Results for COc1ccc(/C=N/NC(=S)Nc2cccc(C(=O)O)c2)cc1OC ?
bovine MsrA act: inactive; PLC-beta3 inh: inactive; MsrA inhibitor: 7.6; PLC-gamma1 inh: inactive; MsrA inh confirm: 5.6

How did C=CC[C@@H](Cc1ccc(F)cc1)C(=O)OC[C@H]1CCCN1C(=O)[C@@H](CC=C)CC(=O)N(CCO)Cc1ccccc1 do in these assays?
bovine MsrA act: inactive; PLC-beta3 inh: inactive; MsrA inhibitor: inactive; PLC-gamma1 inh: inactive

What do the screens show for `COc1cc(OC)c(OC)cc1/C=N/NC(=S)NCC1CCCO1` (stereo unspecified)?
bovine MsrA act: inactive; PLC-beta3 inh: inactive; MsrA inhibitor: 5.9; PLC-gamma1 inh: inactive; MsrA inh confirm: 4.9

How did COc1cccc(C(=O)N(CCN2CCOCC2)Cc2ccc(OC)c(OC)c2)c1 do in these assays?
PLC-beta3 inh: inactive; PLC-gamma1 inh: inactive

What do the screens show for `NC(=S)N=Nc1c(O)n(CCCl)c2ccc(Cl)cc12`?
bovine MsrA act: inactive; PLC-beta3 inh: inactive; MsrA inhibitor: inactive; PLC-gamma1 inh: inactive

How did CC1(c2nnnn2Cc2ccccc2)CCC(=O)N1Cc1cccs1 (stereo unspecified) do in these assays?
bovine MsrA act: inactive; PLC-beta3 inh: inactive; MsrA inhibitor: inactive; PLC-gamma1 inh: inactive

What do the screens show for `O=C(COc1ccccc1)Nc1ccc2oc(=O)ccc2c1`?
bovine MsrA act: inactive; PLC-beta3 inh: inactive; MsrA inhibitor: inactive; PLC-gamma1 inh: inactive

How did N#C/C(=C\c1ccco1)C(=O)Nc1cccc2ncccc12 do in these assays?
bovine MsrA act: inactive; PLC-beta3 inh: inactive; MsrA inhibitor: 6.0; PLC-gamma1 inh: inactive; MsrA inh confirm: 5.3

What do the screens show for `COC(=O)CN(c1nc(C)c(Br)c(OC)n1)S(=O)(=O)c1ccccc1`?
bovine MsrA act: inactive; PLC-beta3 inh: inactive; MsrA inhibitor: 13; PLC-gamma1 inh: inactive; MsrA inh confirm: 12

Results for COc1ccc2c(c1)-c1c(sn(-c3ccccc3)c1=S)C(C)(C)N2 ?
bovine MsrA act: inactive; PLC-beta3 inh: inactive; MsrA inhibitor: 4.7; PLC-gamma1 inh: inactive; MsrA inh confirm: inactive

Results for O=C(N[C@H](C(=O)N1CCC[C@H]1C(=O)NCCc1ccccc1Cl)C1CCCCC1)C1CC1 ?
PLC-beta3 inh: inactive; MsrA inhibitor: inactive; PLC-gamma1 inh: inactive

How did COc1ccc2cc3cc(C(=O)NCc4ccc5c(c4)OCO5)oc3nc2c1 do in these assays?
bovine MsrA act: inactive; PLC-beta3 inh: inactive; MsrA inhibitor: inactive; PLC-gamma1 inh: inactive

Results for O=C1c2cccnc2-c2ncccc21 ?
bovine MsrA act: inactive; PLC-beta3 inh: inactive; MsrA inhibitor: inactive; PLC-gamma1 inh: inactive

What do the screens show for `Cc1cc(Oc2cccnc2)ccc1NC(=O)Cc1c[nH]c2ccccc12`?
PLC-beta3 inh: inactive; MsrA inhibitor: inactive; PLC-gamma1 inh: inactive

How did Cc1cc(O)c2c(-c3ccccc3)cc(=O)oc2c1 do in these assays?
bovine MsrA act: inactive; PLC-beta3 inh: inactive; MsrA inhibitor: 8.5; PLC-gamma1 inh: inactive; MsrA inh confirm: inactive

How did COc1cc(/C=N/NC(=S)Nc2cccc(C(=O)O)c2)cc(OC)c1OC do in these assays?
bovine MsrA act: inactive; PLC-beta3 inh: inactive; MsrA inhibitor: 5.1; PLC-gamma1 inh: inactive; MsrA inh confirm: inactive

Results for O=C1CC(C(=O)O)S/C(=N\N=C\c2ccc(Br)cc2)N1 (stereo unspecified) ?
bovine MsrA act: inactive; PLC-beta3 inh: inactive; MsrA inhibitor: 4.9; PLC-gamma1 inh: inactive; MsrA inh confirm: inactive
